The source made the active and inactive calls. Rule for the calls: active = hit-call score of the fitted dose curve at least 0.9, where 1 is the maximum; inactive = score below 0.9.

Assay [1] can be described thus: APR_HepG2_CellLoss_1hr: Apredica 1-hour HepG2 Assay for Cell Loss (AID 2282668).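 Note: curves fitted both ways against DMSO so gain or loss of cells counts.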 Particulars: high-content imaging. The procedure, abridged:
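Cell number comes from high-content imaging of Hoechst-labelled nuclei in fixed HepG2 cells. Cells were exposed for 1 h to ten concentrations from 0.39 to 200 uM in 0.5% DMSO. Gain or loss was fitted against DMSO controls.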

Assay [2] is described as follows: APR_HepG2_NuclearSize_1hr: Apredica 1-hour HepG2 Assay for Nuclear Size (AID 2282670). The following applies: high-content imaging, actives raise or lower the signal. The procedure, abridged:
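Nuclear size measured by high-content imaging of Hoechst 33342 nuclear stain after formaldehyde fixation; human HepG2 line exposed 1 hr to compounds at 0.39–200 uM in 0.5% DMSO, with bidirectional curve fitting relative to DMSO.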

The nature of assay [3]: APR_HepG2_P-H2AX_1hr: Apredica 1-hour HepG2 Assay for H2AX Phosphorylation (AID 2282673). Particulars: high-content imaging, actives raise or lower the signal. The procedure, abridged:
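Phospho-H2A.x immunofluorescence (1:200, FITC secondary) plus Hoechst nuclear stain, quantified by high-content imaging in HepG2 after 1 hr compound exposure. Ten concentrations, 0.39 to 200 uM, in duplicate with 0.5% DMSO; fit both directions against DMSO.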

Assay [4] is described as follows: APR_HepG2_MitoMass_1hr: Apredica 1-hour HepG2 Assay for Mitochondrial Mass (AID 2282674). The following applies: high-content imaging, actives raise or lower the signal. The procedure, abridged:
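Mitochondrial mass is taken from MitoTracker Red CMXRos (250 nM, 30 min, pre-fixation) fluorescence imaged at 20x in HepG2 cells. Exposure lasted 1 hr across ten concentrations, 0.39 to 200 uM, 0.5% DMSO; DMSO baseline, bidirectional fitting.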

A short description of assay [5]: APR_HepG2_MitoMembPot_1hr: Apredica 1-hour HepG2 Assay for Mitochondrial Membrane Potential (AID 2282675). The following applies: imaging, actives raise or lower the signal. The procedure, abridged: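 Mitochondrial membrane potential read as MitoTracker Red CMXRos intensity by automated imaging of fixed HepG2 cells. Dye at 250 nM for 30 min pre-fixation; compounds 0.39 to 200 uM for 1 hour, duplicate wells, 0.5% DMSO.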

Assay [6] is described as follows: APR_HepG2_CellCycleArrest_1hr: Apredica 1-hour HepG2 Assay for Cell Cycle Arrest (AID 2282666). Particulars: high-content imaging, actives raise or lower the signal. The procedure, abridged:
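Cell cycle arrest scored from nuclear DNA content (Hoechst 33342) using high-content imaging of fixed HepG2 cells after 1 h treatment across 0.39–200 uM, in duplicate. Gain or loss fitted relative to 0.5% DMSO.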

Assay [7] can be described thus: APR_HepG2_MicrotubuleCSK_1hr: Apredica 1-hour HepG2 Assay for Microtubule CSK Stabilty (AID 2282669). The following applies: HepG2 microtubule cytoskeleton imaging, actives raise or lower the signal. The procedure, abridged:
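Alpha-tubulin immunofluorescence, imaged by automated high-content microscopy with Hoechst nuclear segmentation, measured cytoskeletal change after 1 h dosing of HepG2 at 0.39–200 uM in 0.5% DMSO. Activity fitted in both directions relative to DMSO.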

Assay [8] is described as follows: APR_HepG2_StressKinase_1hr: Apredica 1-hour HepG2 Assay for Stress Kinase (AID 2282906). Particulars: HepG2 stress kinase (phospho-c-Jun) imaging, actives raise or lower the signal. The procedure, abridged: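 High-content imaging of phospho-c-Jun immunostaining (with Hoechst nuclear identification) after a 1 h exposure of HepG2 cells to 10 concentrations from 0.39 to 200 uM, final DMSO 0.5%. Fitted bidirectionally against DMSO.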

Assay [9] is described as follows: APR_HepG2_MitoticArrest_1hr: Apredica 1-hour HepG2 Assay for Mitotic Arrest (AID 2282672). The following applies: high-content imaging, actives raise or lower the signal. The procedure, abridged:
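Ten-point concentration series (0.39 to 200 uM, duplicates, 0.5% v/v DMSO) applied to human HepG2 liver cells for 1 hr. High-content imaging of phospho-histone H3 and Hoechst-stained nuclei after fixation and permeabilization; DMSO-normalised bidirectional fit.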

The nature of assay [10]: APR_HepG2_CellCycleArrest_24hr: Apredica 24-hour HepG2 Assay for Cell Cycle Arrest (AID 2282905).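 Note: cell cycle arrest scored as ratio of 2N to 4N nuclear DNA content.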 The following applies: imaging, actives raise or lower the signal. The procedure, abridged:
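Compounds (0.39 to 200 uM, final DMSO 0.5% v/v) are applied to HepG2 cells for 24 hours; cells are then fixed, permeabilized and nuclei labeled with Hoechst 33342. Automated imaging measures DNA content, and activity is fitted in both directions against DMSO.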

With `O=C(O)C1(C(=O)Nc2ccc(Cl)cc2Cl)CC1`, the compound was called inactive in [1], in [2], in assay [3], in assay [4] and in assay [5].

`CCOC(=O)COc1cc(-n2ncc(C(F)(F)F)c(C)c2=O)c(F)cc1Cl`: the outcome in [6], in assay [1], in assay [2], in [3] and in assay [5] was inactive.

For `c1ccc2[nH]c(-c3cscn3)nc2c1`, the result in assay [6], in assay [1], in [2], in assay [3] and in assay [5] was inactive.

Take `CCNc1nc(N)nc(Cl)n1`: the call in assay [1], in assay [7], in assay [2], in assay [3], in assay [4] and in assay [5] was inactive. In addition, the call in assay [8] was inactive.

In the case of `CCOC(=O)C(C)Oc1ccc(Oc2nc3ccc(Cl)cc3o2)cc1` (stereo not given), the compound was classed as inactive in assay [1], in assay [2], in assay [3], in assay [4] and in assay [5].

`CCCN(CCC)C(=O)SCC`: the call in assay [1], in assay [2], in assay [9], in [3], in [5] and in assay [10] was inactive.

Regarding `CCSC(=O)N(CC(C)C)CC(C)C`, the result in [1], in [7], in assay [2], in [3] and in assay [5] was inactive.

Regarding `C#CCOC(=O)[C@@H](C)Oc1ccc(Oc2ncc(Cl)cc2F)cc1`, the result in [6], in assay [1], in assay [7], in assay [2], in assay [3] and in assay [4] was inactive. In addition, the compound was called inactive in assay [5].

As to `Oc1ccc(C(c2ccc(O)cc2)C(Cl)(Cl)Cl)cc1`, the result in assay [1], in assay [7], in assay [2], in assay [3] and in [10] was inactive. In addition, the AC50 in assay [5] is 87 µM (active).

For the compound `CCCOC(=O)c1ccc(C(=O)OCCC)nc1`, the compound was called inactive in assay [1], in [2], in [9], in [3] and in assay [5].

`CSC(=O)c1cccc2nnsc12`: the compound was called inactive in assay [6], in assay [1], in assay [2], in [9], in [3] and in [4]. The result in assay [5] was inactive.

On to `CCC(O)=C1C(=O)CC(C(=O)O)CC1=O` (stereo not given), for which the call in [1], in assay [2], in assay [9], in assay [3] and in assay [5] was inactive.

As to `CCOC(=O)NCCOc1ccc(Oc2ccccc2)cc1`, the outcome in [6], in assay [1], in assay [2], in assay [3], in assay [5] and in assay [8] was inactive.

Consider `c1ccc(Nc2ccccc2)cc1`, for which the result in assay [1], in assay [7], in assay [2], in assay [3] and in [5] was inactive.

With `CCC(C)OC(=O)N1CCCCC1CCO` (stereo not given), the result in [6], in [1], in assay [2], in assay [3] and in assay [5] was inactive.

As for `CC(C)(C)[C@@H](O)[C@@H](Cc1ccc(Cl)cc1)n1cncn1`, the compound was called inactive in assay [1], in [2], in assay [9], in assay [3], in assay [5] and in assay [10]. The outcome in assay [8] was inactive.

`CCCCC(CC)CN1C(=O)C2C3C=CC(C3)C2C1=O` (stereo not given): the outcome in assay [1], in assay [2], in [9], in assay [3] and in assay [5] was inactive.

Turning to `CCN(Cc1c(F)cccc1Cl)c1c([N+](=O)[O-])cc(C(F)(F)F)cc1[N+](=O)[O-]`, the compound was called inactive in [6], in assay [1], in assay [2], in assay [3] and in [5].

For the compound `COC(=O)c1c(Cl)nn(C)c1S(=O)(=O)NC(=O)Nc1nc(OC)cc(OC)n1`, the call in assay [1], in assay [2], in assay [9], in assay [3], in assay [5] and in [10] was inactive.

For `S=C([S-])NCCNC(=S)[S-].[Mn+2]`, the result in assay [1], in assay [7], in assay [2], in assay [3], in assay [5] and in [10] was inactive.

Consider `CCCCC(CC)COC(=O)c1ccccc1C(=O)O` (stereo not given), for which the result in assay [1], in [7], in assay [2], in assay [3] and in assay [5] was inactive.

Consider `C=CCOC(Cn1ccnc1)c1ccc(Cl)cc1Cl` (stereo not given), for which the compound was classed as inactive in assay [1], in [2], in assay [9], in assay [3], in assay [4] and in assay [5]. Moreover, the call in assay [10] and in assay [8] was inactive.

For `CN(C)C(=O)Nc1ccc(Cl)c(Cl)c1`, the compound was called inactive in assay [6], in assay [1], in assay [7], in assay [2], in assay [3] and in [5].

For the compound `CCCOC(=O)NCCCN(C)C`, the compound was classed as inactive in assay [1], in [7], in assay [2], in assay [3] and in [5].

As for `COC(=O)c1ccccc1S(=O)(=O)NC(=O)Nc1nc(OC(F)F)cc(OC(F)F)n1`, the call in [6], in assay [1], in assay [2], in assay [3], in [5] and in assay [10] was inactive.

For the compound `COCCO`, the compound was called inactive in [1], in [2], in assay [9], in assay [3], in assay [5] and in assay [10].

In the case of `CCOC(=O)c1ccc(O)cc1`, in assay [10], the call was inactive.

Turning to `N#CSCSc1nc2ccccc2s1`, the compound was classed as inactive in assay [1], in assay [2] and in [5]. Also, the AC50 in [3] is 27.5 µM (active); in assay [10], 29.6 µM (active); in [8], 33.3 µM (active).

Turning to `CCCN(CCC)c1c([N+](=O)[O-])cc(C(F)(F)F)c(N)c1[N+](=O)[O-]`, the compound was called inactive in assay [1], in assay [2], in assay [5] and in assay [10]. For the same compound, the AC50 in assay [3] was 109 µM (active).

`Cc1nn(C)c(Oc2ccccc2)c1C=NOCc1ccc(C(=O)OC(C)(C)C)cc1`: the call in assay [1], in assay [2], in assay [3] and in assay [5] was inactive. Besides, the concentration at half-maximal activity (AC50) in assay [10] was 29.9 µM (active).

Consider `S=C(S)NCCNC(=S)S.[Mn+2].[S-]C([S-])=NCCN=C([S-])[S-].[Zn+2]`, for which the call in assay [1], in [2], in assay [3], in assay [4] and in assay [5] was inactive.

As to `CCN(CC)C(=O)c1cccc(C)c1`, the call in assay [1], in [2], in assay [3] and in [5] was inactive.

As to `COC(=O)c1ccc(CNS(C)(=O)=O)cc1S(=O)(=O)NC(=O)Nc1nc(OC)cc(OC)n1`, the outcome in [1], in [2], in [3], in assay [5] and in [10] was inactive.

Source of the values: PubChem BioAssay (EPA / NIEHS).
